JMJD2A Tudor – JMJD2A Tudor domain (human) inhibition. AlphaScreen JMJD2A-Tudor / H3K4me3 peptide binding. Potency, µM (titrated, usually from 114 µM), without a hit: at the top dose activity change, negative = inhibition, actives largely listed as inhibitors. actives 4.4% (n = 390,000); also: potency is read from the fitted curve at half-maximal effect; % is scaled to controls: 0 for no effect and ±100 for the full control effect; nearly all actives have a fitted effect of over 50% in size
HP1b chromo inh – blocks HP1-beta chromodomain binding to methylated histone tails | P83916 | AlphaScreen HP1-beta / biotin-H3K9me3 peptide binding | Potency, µM (doses to about 114 µM), inactives show top-dose activity change, negative = inhibition, hits mostly inhibitors | actives 0.56% (n = 390,000); also: potency is read from the fitted curve at half-maximal effect; nearly all actives have a fitted effect of over 70% in size
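Compound inhibition of the preformed complex between 50 nM HP1-beta and 50 nM biotinylated H3K9me3 peptide was read by AlphaScreen. Buffer was PBS pH 7.4 with 0.01% Tween-20. Incubations ran 30 min at room temperature, with 10 ug/mL donor/acceptor beads.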
G9a block – blocks human histone lysine methyltransferase G9a | Q96KQ7 | actives 8.8% (n = 350,000) | AID 504332 | Potency, µM (series often up to 102 µM), inactives show at the highest dose activity, negative = inhibition, most hits filed as inhibitors | G9a H3K9 monomethylation, AlphaScreen, 2 h; also: potency is read from the fitted curve at half-maximal effect; % is scaled to controls: 0 for no effect and ±100 for the full control effect; nearly all actives have a fitted effect of over 75% in size
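AlphaScreen detection with an anti-monomethyl H3K9 antibody quantified product after a 2 h room-temperature reaction containing 500 nM biotinylated H3K9 peptide, 20 µM SAM and 20 nM enzyme, which had been preincubated 15 min with compound.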
L3MBTL1 block – L3MBTL1 (human) inhibition; actives 0.66% (n = 230,000); Potency, µM (series often up to 57.1 µM), inactives show at the top dose activity, negative = inhibition, usual class: inhibitors; AlphaScreen L3MBTL1–H3K9me1 peptide binding; Q9Y468; also: potency is read from the fitted curve at half-maximal effect; % is scaled to controls: 0 for no effect and ±100 for the full control effect; nearly all actives have a fitted effect of over 60% in size
Target sequence (Q9Y468 whole entry, looked up): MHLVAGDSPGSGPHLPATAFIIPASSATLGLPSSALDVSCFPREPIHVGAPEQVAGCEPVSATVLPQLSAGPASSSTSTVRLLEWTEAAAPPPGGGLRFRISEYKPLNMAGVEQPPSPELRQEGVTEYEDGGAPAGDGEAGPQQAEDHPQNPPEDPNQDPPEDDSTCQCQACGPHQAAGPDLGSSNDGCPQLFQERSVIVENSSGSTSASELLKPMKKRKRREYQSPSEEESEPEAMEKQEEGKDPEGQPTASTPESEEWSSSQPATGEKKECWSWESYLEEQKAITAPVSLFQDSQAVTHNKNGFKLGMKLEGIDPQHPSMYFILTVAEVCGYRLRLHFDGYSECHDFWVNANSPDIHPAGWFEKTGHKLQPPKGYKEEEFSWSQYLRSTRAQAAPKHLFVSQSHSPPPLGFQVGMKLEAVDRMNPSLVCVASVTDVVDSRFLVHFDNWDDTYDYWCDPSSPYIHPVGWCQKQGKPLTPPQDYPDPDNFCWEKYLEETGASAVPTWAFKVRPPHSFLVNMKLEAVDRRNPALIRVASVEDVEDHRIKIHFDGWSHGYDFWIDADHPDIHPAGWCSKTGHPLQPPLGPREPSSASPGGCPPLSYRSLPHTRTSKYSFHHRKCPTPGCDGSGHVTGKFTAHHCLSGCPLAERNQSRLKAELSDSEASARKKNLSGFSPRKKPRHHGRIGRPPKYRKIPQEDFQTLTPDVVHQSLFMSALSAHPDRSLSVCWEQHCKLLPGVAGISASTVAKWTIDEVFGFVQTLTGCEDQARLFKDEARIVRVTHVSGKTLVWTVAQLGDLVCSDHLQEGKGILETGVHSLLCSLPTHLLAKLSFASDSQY
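Displacement of a biotinylated histone H3(1-15) peptide monomethylated at Lys9 (75 nM) from L3MBTL1 (50 nM) was measured by AlphaScreen after a 30 min room-temperature compound incubation; cefsulodin titration served as intraplate control.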
BAZ2B block – BAZ2B (human) inhibition. AlphaScreen BAZ2B-H3K14Ac peptide displacement. Potency, µM (series often up to 114 µM), inactives show at the top dose activity change, negative = inhibition, actives largely listed as inhibitors. actives 4.4% (n = 360,000); also: potency is read from the fitted curve at half-maximal effect; % is scaled to controls: 0 for no effect and ±100 for the full control effect; nearly all actives have a fitted effect of over 60% in size
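AlphaScreen displacement of biotin-H3(5-23)K14Ac peptide (50 nM final) from BAZ2B (50 nM final) in PBS pH 7.4, 0.01% Tween-20; complex preformed 30 min RT, then compounds (top 110 uM) 30 min RT, beads 20 min dark.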
PI5P4Ka inh – inhibitors of human PI5P4K alpha; PI5P4Kalpha enzyme, ADP-Glo luminescence, 60 min; stronger effect = lower value; max response, %; actives 1.2% (n = 330,000); AID 652105; active = max response of -50% or lower; inconclusive = between -30% and -50%; inactive = -30% or higher; also: value at the top dose of about 77 µM; % is scaled to controls: 0 for no effect and ±100 for the full control effect
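Enzyme plus substrate dispensed, test compounds pinned in, then ATP (5 microM final) added. After 60 min at RT, ADP-Glo reagent 1 for 45 min and reagent 2 for 30 min preceded luminescence imaging.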
Starred values were filed as active, the others as inactive; ! = not active in a repeat; [ ] = another dose, or the depositor's remark. An excerpt weighted towards active compounds, which were near 11% of everything screened. Unless noted, calls follow the shape of the dose curve; as a rule, active = well fitted inhibition curve with a large enough effect; inconclusive = small, poorly fitted or top-dose-only effect; inactive = no such curve, though single readings can be large or run the other way.

How did CCOC(=O)Cc1c(C)nc2cc(C)nn2c1C do in these assays?
JMJD2A Tudor: -11.9%; HP1b chromo inh: 34.1%; G9a block: 27.6%[59 µM]; L3MBTL1 block: -1.9%; BAZ2B block: 5.4%; PI5P4Ka inh: 0.1

How did COC(=O)CN1C(=O)N(c2ccccc2)C(N(O)C(=O)Nc2ccccc2)C1(C)C (stereo not given) do in these assays?
JMJD2A Tudor: inconclusive; HP1b chromo inh: 18.2%; G9a block: 39.8µM*; L3MBTL1 block: -8.8%; BAZ2B block: -39.0%

What do the screens show for `COc1ccccc1CNC(=O)C1CCCN(c2nnc(-n3c(C)ccc3C)s2)C1` (stereo not given)?
JMJD2A Tudor: -25.5%; HP1b chromo inh: 3.0%; G9a block: 5.2%[59 µM]; BAZ2B block: -12.9%

Results for COc1ccc(S(=O)(=O)Cc2ccc(C(=O)O)o2)cc1 ?
JMJD2A Tudor: 3.0%; HP1b chromo inh: 32.3%; G9a block: -34.7%; BAZ2B block: -12.6%; PI5P4Ka inh: -3.8

How did COCCNC(=S)NCc1cccs1 do in these assays?
JMJD2A Tudor: -0.7%; HP1b chromo inh: 17.9%; G9a block: 28.2µM*; L3MBTL1 block: 6.1%; BAZ2B block: -5.3%; PI5P4Ka inh: 4.1

What do the screens show for `Cc1cc(=O)[nH]c(N=N/C(=N/Nc2ccccc2C)c2ccccc2)n1`?
JMJD2A Tudor: inconclusive; HP1b chromo inh: inconclusive; G9a block: 28.2µM*; BAZ2B block: inconclusive; PI5P4Ka inh: 0.0

Results for O=C1CCN(C(=O)Nc2cccc(Cl)c2)N1 ?
JMJD2A Tudor: 20µM*; HP1b chromo inh: 2.1%; G9a block: 10µM*; L3MBTL1 block: 0.0%; BAZ2B block: -11.3%; PI5P4Ka inh: -0.5

What do the screens show for `COc1ccc2cc(C3(C)NC(=O)N(CC(=O)Nc4c(C)n(C)n(-c5ccccc5)c4=O)C3=O)ccc2c1` (stereo not given)?
JMJD2A Tudor: -8.7%; HP1b chromo inh: 23.0%; G9a block: 35.8%[59 µM]; L3MBTL1 block: -3.5%; BAZ2B block: -26.2%; PI5P4Ka inh: -0.6

How did COC(=O)c1ccc(/C=N/N2CCN(Cc3ccccc3)CC2)cc1 do in these assays?
JMJD2A Tudor: -19.8%; HP1b chromo inh: 11.5%; G9a block: inconclusive; L3MBTL1 block: -5.8%; BAZ2B block: -8.4%; PI5P4Ka inh: 12.9

Results for CCCCCSc1nc2sc3c(c2c(=O)n1-c1ccc(OC)cc1)CCN(C(C)=O)C3 ?
JMJD2A Tudor: inconclusive; HP1b chromo inh: -17.8%; G9a block: 11.2µM*; BAZ2B block: -37.8%

What do the screens show for `CC(C)CC(=O)Nc1ccc(C(=O)CN2CCC(C)CC2)cc1`?
JMJD2A Tudor: -1.9%[57.1 µM]; HP1b chromo inh: 30.8%; G9a block: 10µM*; BAZ2B block: 6.8%; PI5P4Ka inh: -19.5

Results for COc1ccc(C(CCN2CCOCC2)c2c(O)cc(OC)cc2OC)cc1 (stereo not given) ?
JMJD2A Tudor: -28.3%; HP1b chromo inh: 4.5%; G9a block: 23.0%[12.7 µM]; BAZ2B block: -1.1%; PI5P4Ka inh: -0.6

How did O=C(N/N=C/c1ccc2c(c1)OCO2)c1ccc(Br)o1 do in these assays?
JMJD2A Tudor: inconclusive; HP1b chromo inh: -7.9%; G9a block: inconclusive; L3MBTL1 block: -1.5%; BAZ2B block: 79.4µM*; PI5P4Ka inh: 1.6

What do the screens show for `C=C(C)C(=O)Nc1nnc(-c2cccs2)s1`?
JMJD2A Tudor: 0.7%; HP1b chromo inh: 37.0%; G9a block: 8.7%[59 µM]; L3MBTL1 block: 2.3%; BAZ2B block: 6.0%; PI5P4Ka inh: 8.4

What do the screens show for `N/C(=N\OC(=O)c1ccc2ccccc2c1)c1ccccn1`?
JMJD2A Tudor: -2.1%; HP1b chromo inh: 20.4%; G9a block: -21.5%; L3MBTL1 block: -5.0%; BAZ2B block: -9.9%; PI5P4Ka inh: -18.4

What do the screens show for `O=C(COc1ccc([N+](=O)[O-])cc1)Nc1ccc(N2CCN(C(=O)c3ccco3)CC2)cc1`?
JMJD2A Tudor: -14.4%; HP1b chromo inh: 52.1%; BAZ2B block: 25.1µM*; PI5P4Ka inh: -0.6

Compound activity as filed in PubChem.
